# Measured values published in PubChem BioAssay.
# Unmarked numbers belong to inactive results. For some of these results: Measured potencies and affinities stand elsewhere. Activity calls are given as the source filed them. Unless noted, how the calls were made is not given here.
# Key:
# [1] = antimalarial activity against Dd2 strain (AID 2302;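 active means growth inhibition above 50% at the single 2 µM test dose, taken to imply half-maximal potency below 2 µM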;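 further: 0% = DMSO untreated growth and 100% = chloroquine plus artemisinin killed control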); conditions: P. falciparum Dd2 in RBCs, LDH growth readout, 72 h; at 2 µM; stronger effect = higher value
# [2] = human hepatoma cell viability loss – ATP luminescence, cytotoxicity control for P. falciparum antimalarial project, primary screen (AID 2303;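 active means inhibition above 50%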;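 further: 0% = DMSO wells and 100% = digitonin-killed cells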); conditions: HepG2 viability, 24-48 h, at 10 µM, stronger effect = higher value
# [3] = biological target: L-lactate dehydrogenase (Plasmodium falciparum (isolate CDC / Honduras)) (UniProt Q27743); assay: PfLDH activity inhibition – cell lysate, 3D7 strain, counter-screen for P. falciparum growth inhibition project (AID 2304);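 further: 0% = vehicle and 100% = reference inhibitor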; conditions: P. falciparum 3D7 crude extract, LDH APAD/NBT absorbance; at 2 µM; stronger effect = higher value
# Chain of L-lactate dehydrogenase (Plasmodium falciparum (isolate CDC / Honduras)) (Q27743 whole entry, looked up): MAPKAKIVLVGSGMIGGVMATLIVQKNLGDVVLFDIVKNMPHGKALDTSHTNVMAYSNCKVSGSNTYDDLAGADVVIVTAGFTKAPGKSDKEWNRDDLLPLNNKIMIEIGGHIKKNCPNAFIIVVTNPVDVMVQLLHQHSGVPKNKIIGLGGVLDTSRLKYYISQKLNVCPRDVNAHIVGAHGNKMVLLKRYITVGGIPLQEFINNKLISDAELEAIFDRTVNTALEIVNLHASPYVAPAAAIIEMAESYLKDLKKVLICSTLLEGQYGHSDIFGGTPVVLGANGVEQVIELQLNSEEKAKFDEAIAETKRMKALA
# [4] = inhibition of 3D7 malaria parasite growth – strain 3D7 (AID 2306);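 further: 0% = DMSO wells and 100% = chloroquine plus artemisinin control wells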; conditions: P. falciparum 3D7 erythrocytic growth, LDH absorbance, 72 h; at 2 µM; stronger effect = higher value
# [5] = biological target: Calcium-dependent protein kinase 1 (Plasmodium falciparum (isolate 3D7)) (UniProt P62344); assay: PfCDPK1 kinase inhibitors, biochemical, TCAMS library (AID 1159585; cut-off not given, nearly all actives have IC50 up to about 0.98 µM;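 further: inhibitors leave more ATP so luminescence rises with inhibition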); conditions: recombinant PfCDPK1, Kinase-Glo ATP depletion luminescence
# Chain of Calcium-dependent protein kinase 1 (Plasmodium falciparum (isolate 3D7)) (P62344 whole entry, looked up): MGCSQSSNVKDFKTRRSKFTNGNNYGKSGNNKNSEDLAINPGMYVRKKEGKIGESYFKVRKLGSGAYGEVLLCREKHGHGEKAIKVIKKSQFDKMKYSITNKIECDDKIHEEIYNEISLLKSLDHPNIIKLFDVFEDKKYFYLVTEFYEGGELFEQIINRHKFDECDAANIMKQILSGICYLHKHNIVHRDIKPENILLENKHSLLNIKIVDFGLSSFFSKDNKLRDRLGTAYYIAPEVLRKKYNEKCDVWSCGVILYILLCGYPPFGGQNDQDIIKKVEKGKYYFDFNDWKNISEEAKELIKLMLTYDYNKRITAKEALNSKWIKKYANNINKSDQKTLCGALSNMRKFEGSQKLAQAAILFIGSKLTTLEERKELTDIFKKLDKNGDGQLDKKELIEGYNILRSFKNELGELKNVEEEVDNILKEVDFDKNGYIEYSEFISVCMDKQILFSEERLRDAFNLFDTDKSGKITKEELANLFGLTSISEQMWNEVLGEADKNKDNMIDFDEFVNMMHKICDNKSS
# [6] = biological target: Plasmodium falciparum protein kinase 6 (PK6, PF3D7_1337100) (UniProt Q8IDW1); assay: PfPK6 kinase inhibitors, biochemical, TCAMS library (AID 1159586); conditions: recombinant PfPK6, Kinase-Glo ATP depletion luminescence
# Chain of Plasmodium falciparum protein kinase 6 (PK6, PF3D7_1337100) (Q8IDW1 1-305): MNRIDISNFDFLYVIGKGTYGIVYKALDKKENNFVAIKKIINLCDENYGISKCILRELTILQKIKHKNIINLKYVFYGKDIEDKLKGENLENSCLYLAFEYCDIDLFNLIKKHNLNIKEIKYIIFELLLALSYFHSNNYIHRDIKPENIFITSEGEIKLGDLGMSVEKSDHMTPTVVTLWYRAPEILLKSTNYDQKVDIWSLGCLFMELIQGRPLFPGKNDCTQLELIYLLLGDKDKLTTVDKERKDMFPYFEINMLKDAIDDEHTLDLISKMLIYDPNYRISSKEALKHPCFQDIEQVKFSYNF
# [7] = biological target: Protein kinase 7 (PK7), Plasmodium falciparum 3D7 (PF3D7_0213400) (UniProt Q7YTF7); assay: inhibition of Plasmodium PK7 catalytic activity – biochemical, TCAMS antimalarial set, Kinase-Glo luminescence (AID 1159587); conditions: recombinant PfPK7, Kinase-Glo ATP depletion luminescence
# Chain of Protein kinase 7 (PK7), Plasmodium falciparum 3D7 (PF3D7_0213400) (Q7YTF7 1-343): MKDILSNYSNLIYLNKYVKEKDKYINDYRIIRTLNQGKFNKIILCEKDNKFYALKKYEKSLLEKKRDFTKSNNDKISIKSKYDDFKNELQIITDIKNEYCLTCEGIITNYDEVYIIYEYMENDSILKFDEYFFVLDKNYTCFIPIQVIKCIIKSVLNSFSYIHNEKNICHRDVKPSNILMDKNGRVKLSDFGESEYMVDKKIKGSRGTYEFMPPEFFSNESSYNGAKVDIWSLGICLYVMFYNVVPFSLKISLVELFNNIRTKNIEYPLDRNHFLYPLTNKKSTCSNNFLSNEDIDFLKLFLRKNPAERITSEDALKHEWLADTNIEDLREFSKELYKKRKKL
# [8] = biological target: Calcium-dependent protein kinase 4 (Plasmodium falciparum (isolate 3D7)) (UniProt Q8IBS5); assay: PfCDPK4 kinase inhibitors, biochemical, TCAMS library (AID 1159588; cut-off not given, nearly all actives have IC50 up to about 0.91 µM); conditions: recombinant PfCDPK4, Kinase-Glo ATP depletion luminescence
# Chain of Calcium-dependent protein kinase 4 (Plasmodium falciparum (isolate 3D7)) (Q8IBS5 whole entry, looked up): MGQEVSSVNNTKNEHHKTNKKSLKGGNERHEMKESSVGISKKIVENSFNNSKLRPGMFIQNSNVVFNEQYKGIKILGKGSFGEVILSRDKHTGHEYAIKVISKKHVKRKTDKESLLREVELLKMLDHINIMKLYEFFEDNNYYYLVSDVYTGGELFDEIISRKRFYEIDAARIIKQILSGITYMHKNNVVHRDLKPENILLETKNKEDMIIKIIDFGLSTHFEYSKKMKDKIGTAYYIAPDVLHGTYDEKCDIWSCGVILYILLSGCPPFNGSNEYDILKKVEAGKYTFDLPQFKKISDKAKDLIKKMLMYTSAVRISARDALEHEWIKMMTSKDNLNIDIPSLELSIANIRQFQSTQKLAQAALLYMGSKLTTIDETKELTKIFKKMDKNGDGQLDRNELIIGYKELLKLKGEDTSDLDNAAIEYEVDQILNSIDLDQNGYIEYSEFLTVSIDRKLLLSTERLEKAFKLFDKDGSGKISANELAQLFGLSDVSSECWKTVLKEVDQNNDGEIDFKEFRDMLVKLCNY
SMILES,growth inhibition [1],inhibition [2],inhibition [3] [%],growth inhibition [4],outcome [5],outcome [6],outcome [7],outcome [8]
Cc1ccc(NC(=O)c2cccc(CN3CCCN(Cc4cccc(O)c4)CC3)c2)cc1,3%,22%,1,82% (active),inactive,inactive,inactive,inactive
O=c1cc(NCCCNC2CCc3ccc(Cl)cc32)[nH]c2ccccc12 (stereo not drawn),39%,-2%,3,92% (active),inactive,inactive,inactive,inactive
C=C(NC(=O)C1CCCCC1)C(=O)OC,3%,15%,-4,93% (active),inactive,inactive,inactive,inactive
O=C(/C=C/c1ccc(Cl)c(Cl)c1)N1CCC(CCCN2CCC(c3c[nH]c4ccc(O)cc34)CC2)CC1,99% (active),60% (active),1,102% (active),inactive,inactive,inactive,inactive
Cc1ccc(Nc2nc3cc(N(C)c4ccnc(Nc5cccc(CS(C)(=O)=O)c5)n4)ccc3o2)cc1,16%,-19%,3,90% (active),inactive,inactive,inactive,inactive
O=C(Nc1cccc(-c2cccc(-c3nc4ccccc4[nH]3)c2)c1)c1cccnc1,14%,12%,-3,95% (active),inactive,inactive,inactive,inactive
O=C(Nc1cccc(-c2ccc(CN3CCCC3)cc2)c1)c1ccc(Cl)cc1,47%,29%,-1,100% (active),inactive,inactive,inactive,inactive
COC(=O)c1ccc(CCCNCC(O)c2cccc(C(F)(F)F)c2)cc1 (stereo not drawn),88% (active),0%,4,97% (active),inactive,inactive,inactive,inactive
CCCCCC(C)N=C(Nc1ccc(C#N)cc1O)Nc1cccc(Cl)c1Cl (stereo not drawn),98% (active),28%,-5,100% (active),inactive,inactive,inactive,inactive
Cc1cccc2[nH]c(-c3ccc(-c4cccc(C(=O)NCCc5cn(C)cn5)c4)s3)nc12,17%,27%,-7,92% (active),inactive,inactive,inactive,inactive
CCCCCCNC[C@@H](O)[C@H](Cc1ccccc1)NC(=O)c1cc(NCC)cc(N2CCCCS2(=O)=O)c1,98% (active),5%,-5,100% (active),inactive,inactive,inactive,inactive
COc1ccc(-c2ccc(CNCc3ccsc3)cc2)cc1S(=O)(=O)NCCN1CCCC1,30%,22%,3,94% (active),inactive,inactive,inactive,inactive
COc1ccc(CNCc2ccc(F)cc2)cc1-c1ccc(S(=O)(=O)NCCN2CCCC2)c(C)c1,56% (active),55% (active),-2,98% (active),inactive,inactive,inactive,inactive
FC(F)(F)c1cccc(-c2cc(NCCCn3ccnc3)nc(-c3ccncc3)n2)c1,100% (active),50% (active),5,101% (active),inactive,inactive,inactive,inactive
COc1cc(NC(=O)/C=C/c2cc(F)cc(F)c2F)cc(OCCN2CCC(O)(c3ccccc3)CC2)c1,82% (active),54% (active),6,103% (active),inactive,inactive,inactive,inactive
Cc1c(-c2ccccc2)ccc2[nH]cc(CC#N)c12,85% (active),2%,-2,95% (active),inactive,inactive,inactive,inactive
Cc1cccc2[nH]c(-c3ccc(-c4ccc(CN5CCN(CC6CCCN(C)C6)CC5)cc4)s3)nc12 (stereo not drawn),99% (active),63% (active),-3,101% (active),inactive,inactive,inactive,inactive
CC(CN1CCN(C)CC1)C(=O)Nc1ccc(-c2ccc(-c3nc4ccc(C(F)(F)F)cc4[nH]3)cc2)cc1 (stereo not drawn),100% (active),19%,-8,101% (active),inactive,inactive,inactive,inactive
COc1ccc2nccc([C@@H](O)CN3CCC(NC(=O)C(c4cc5ccccc5o4)N4CCN(C(c5ccccc5)c5ccccc5)CC4)CC3)c2c1 (stereo partly drawn),100% (active),18%,-4,100% (active),inactive,inactive,inactive,inactive
CCc1cn2c3c(cc(C(=O)N[C@@H](Cc4ccccc4)[C@H](O)CNCCOC)cc13)N(C)S(=O)(=O)CC2,56% (active),7%,-9,98% (active),inactive,inactive,inactive,inactive
NC(N)=NN=Cc1c2ccccc2c(Cl)c2ccc(Cl)cc12,89% (active),97% (active),8,98% (active),inactive,inactive,inactive,inactive

SMILES,growth inhibition [1],inhibition [2],inhibition [3] [%],growth inhibition [4],outcome [5],outcome [6],outcome [7],outcome [8]
O=C1C(=Cc2cc(Cc3ccccc3)ccc2O)SC(=S)N1Cc1ccccc1,53% (active),16%,-2,98% (active),inactive,inactive,inactive,inactive
CCc1ccccc1N1CCN(CCCCNC(=O)c2ccc(NC(=O)c3ccc(Cl)cc3)cc2)CC1,4%,21%,-4,96% (active),inactive,inactive,inactive,inactive
COc1ccc(NC(=O)NC2CCN(c3ccnc4cc(Cl)ccc34)C2)cc1 (stereo not drawn),69% (active),10%,-2,101% (active),inactive,inactive,inactive,inactive
CCOc1ccc2c(NN=Cc3cccc(F)c3)cc(C)nc2c1,100% (active),0%,7,100% (active),inactive,inactive,inactive,inactive
CCCN(CCC)C(=O)c1cc(C(=O)N[C@@H](Cc2ccccc2)[C@H](O)CNC(C)(C)c2cccc(OC)c2)cc(N2CCCCS2(=O)=O)c1,74% (active),16%,-3,99% (active),inactive,inactive,inactive,inactive
CN(CCCCCNC(=O)/C=C/c1ccc(Cl)c(Cl)c1)CCc1c[nH]c2ccccc12,18%,40%,2,91% (active),inactive,inactive,inactive,inactive
O=S(=O)(NCCN1CCCC1)c1cccc(-c2ccc(CNCc3ccsc3)cc2)c1,31%,33%,6,101% (active),inactive,inactive,inactive,inactive
CS(=O)(=O)c1cccc2sc(N3CCN(C(=O)c4ccc([N+](=O)[O-])o4)CC3)nc12,61% (active),-26%,-4,84% (active),inactive,inactive,inactive,inactive
CCOC(=O)c1ccc(NC(=O)N(Cc2ccc(-c3cccc(CN4CCNCC4)c3)cc2)C2CCN(Cc3ccccc3)CC2)cc1,55% (active),19%,4,100% (active),inactive,inactive,inactive,inactive
O=C(Nc1ccc(-c2nc3ccccc3[nH]2)cc1)c1ccc(Cl)s1,34%,16%,4,99% (active),inactive,inactive,inactive,inactive
O=C(Nc1ccc(C(F)(F)F)cc1)c1ccc(S(=O)(=O)NC2CCN(CC3CCCCC3)CC2)cc1,20%,30%,1,101% (active),inactive,inactive,inactive,inactive
CC(C)N1CCN(C(CN2CCN(CCCOc3ccc4nonc4c3)CC2)c2ccc(F)cc2)CC1 (stereo not drawn),40%,-3%,-3,97% (active),inactive,inactive,inactive,inactive
COc1c(C2CCN(CCCCNC(=O)c3cc(-c4ccc(Cl)cc4)sc3C)CC2)ccc2c1CCCC2,65% (active),61% (active),2,101% (active),inactive,inactive,inactive,inactive
CCCCCCN1CCC(NCc2ccc(C)cc2)CC1,4%,16%,-1,93% (active),inactive,inactive,inactive,inactive
Cc1ccc(-c2nnc(Nc3ccc(C(=O)N4CCCCC4)cc3)c3ccccc23)cc1S(=O)(=O)NCC1CCCO1 (stereo not drawn),99% (active),-5%,-4,99% (active),inactive,inactive,inactive,inactive
Cc1cc(NN=Cc2ccc(F)cc2)c2cccc(C)c2n1,99% (active),7%,-6,100% (active),inactive,inactive,inactive,inactive
CS(=O)(=O)NCCCNCc1cccc(-c2ccc(-c3nc4ccc(C(F)(F)F)cc4[nH]3)s2)c1,51% (active),11%,-8,100% (active),inactive,inactive,inactive,inactive
Cc1nc2c(Nc3nc(-c4ccncc4)cs3)ncnc2n1-c1ccccc1Cl,96% (active),14%,0,97% (active),inactive,inactive,inactive,inactive
CCCN(CCC)CCCNc1ccc(C(=O)Nc2ccc(C)c(F)c2)cc1[N+](=O)[O-],94% (active),33%,3,100% (active),inactive,inactive,inactive,inactive
O=C(Nc1cc(=O)[nH]c2nc(-c3ccccc3)nn12)C1CCCCC1,89% (active),-9%,-4,86% (active),inactive,inactive,inactive,inactive
